Source: paper PMC7862700, “An all-to-all approach to the identification of sequence-specific readers for epigenetic DNA modifications on cytosine”

What was measured:
Test in all cases: DAPPL (digital affinity profiling via proximity ligation, sequencing); 10 mM Tris-HCl pH 7.5, 50 mM NaCl, 1 mM DTT, 4% glycerol, room temperature, 30 min; GST-TFs on glutathione beads, 16-mer random dsDNA library, 0.1% formaldehyde crosslink after washing; high values mean tight binding
Conditions in all cases: protein: recombinant; tags: N-terminal GST; dsDNA, one strand shown
[1] = biological target: T1, ERF (Homo sapiens, UniProt P50548 1-548)
T1 sequence: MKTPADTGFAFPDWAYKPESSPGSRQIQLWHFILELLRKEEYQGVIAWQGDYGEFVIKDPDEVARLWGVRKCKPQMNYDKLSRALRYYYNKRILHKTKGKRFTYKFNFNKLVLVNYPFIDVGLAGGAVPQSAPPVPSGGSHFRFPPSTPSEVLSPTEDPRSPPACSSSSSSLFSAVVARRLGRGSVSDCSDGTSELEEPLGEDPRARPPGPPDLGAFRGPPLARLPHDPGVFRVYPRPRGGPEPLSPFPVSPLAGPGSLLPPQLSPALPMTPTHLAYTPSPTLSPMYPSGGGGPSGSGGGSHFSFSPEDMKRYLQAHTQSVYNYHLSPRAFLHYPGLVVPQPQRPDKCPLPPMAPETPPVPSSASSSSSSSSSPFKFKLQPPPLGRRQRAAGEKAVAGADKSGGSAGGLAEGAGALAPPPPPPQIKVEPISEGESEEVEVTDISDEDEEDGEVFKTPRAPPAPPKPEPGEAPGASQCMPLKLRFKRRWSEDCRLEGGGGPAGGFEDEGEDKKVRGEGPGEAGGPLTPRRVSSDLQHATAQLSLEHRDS
Method in brief: (§1)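 Binding signal is given per hexamer as its read frequency for a factor divided by its frequency in the tag-only sample. GST-fused human transcription factors were expressed in yeast, captured on glutathione beads, barcoded with DNA and pooled with that sample, then incubated with 200 nmole of a 16-mer random double-stranded DNA library in Tris/NaCl/DTT/glycerol buffer for 30 min at room temperature. The pools were then washed, crosslinked, proximity-ligated, amplified by PCR and sequenced on an Illumina NextSeq500.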

[2] = biological target: T2, ETV3L (Homo sapiens, UniProt Q6ZN32 1-361)
T2 sequence: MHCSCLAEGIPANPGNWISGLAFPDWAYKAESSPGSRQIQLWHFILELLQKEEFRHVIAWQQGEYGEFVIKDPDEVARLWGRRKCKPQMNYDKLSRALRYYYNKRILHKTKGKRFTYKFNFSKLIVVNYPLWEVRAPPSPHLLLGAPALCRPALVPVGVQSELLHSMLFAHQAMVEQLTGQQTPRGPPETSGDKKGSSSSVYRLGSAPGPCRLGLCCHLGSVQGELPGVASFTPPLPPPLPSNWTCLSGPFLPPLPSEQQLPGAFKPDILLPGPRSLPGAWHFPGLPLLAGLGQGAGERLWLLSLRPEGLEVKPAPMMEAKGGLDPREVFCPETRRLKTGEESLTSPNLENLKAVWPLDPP
Method in brief: as §1

[3] = biological target: T3, ETS2 (Homo sapiens, UniProt P15036 1-469)
T3 sequence: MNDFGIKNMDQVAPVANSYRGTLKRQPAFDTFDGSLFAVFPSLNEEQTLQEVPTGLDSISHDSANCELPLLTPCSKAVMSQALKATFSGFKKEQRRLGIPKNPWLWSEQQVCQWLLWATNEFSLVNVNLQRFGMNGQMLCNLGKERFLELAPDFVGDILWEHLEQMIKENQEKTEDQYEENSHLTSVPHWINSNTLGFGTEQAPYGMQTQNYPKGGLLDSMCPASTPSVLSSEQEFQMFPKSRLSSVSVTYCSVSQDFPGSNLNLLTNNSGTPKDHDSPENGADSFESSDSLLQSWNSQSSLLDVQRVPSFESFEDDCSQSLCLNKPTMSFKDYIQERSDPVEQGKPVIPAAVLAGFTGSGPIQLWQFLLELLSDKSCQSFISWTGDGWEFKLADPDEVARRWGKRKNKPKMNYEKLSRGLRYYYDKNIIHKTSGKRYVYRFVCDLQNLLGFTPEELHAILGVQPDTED
Method in brief: as §1

[4] = biological target: T4, SPDEF (Homo sapiens, UniProt O95238 1-335)
T4 sequence: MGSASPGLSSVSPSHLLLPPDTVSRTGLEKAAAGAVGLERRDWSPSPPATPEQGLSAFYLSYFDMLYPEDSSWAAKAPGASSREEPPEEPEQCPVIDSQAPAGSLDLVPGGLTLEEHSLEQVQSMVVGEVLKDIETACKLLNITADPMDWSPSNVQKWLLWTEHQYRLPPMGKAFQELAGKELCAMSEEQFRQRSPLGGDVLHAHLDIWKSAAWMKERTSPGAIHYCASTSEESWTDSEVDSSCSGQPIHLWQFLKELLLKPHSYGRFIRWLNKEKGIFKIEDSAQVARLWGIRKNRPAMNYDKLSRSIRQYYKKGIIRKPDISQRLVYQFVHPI
Method in brief: as §1

[5] = biological target: T5, ETV7 (Homo sapiens, UniProt Q9Y603 1-341)
T5 sequence: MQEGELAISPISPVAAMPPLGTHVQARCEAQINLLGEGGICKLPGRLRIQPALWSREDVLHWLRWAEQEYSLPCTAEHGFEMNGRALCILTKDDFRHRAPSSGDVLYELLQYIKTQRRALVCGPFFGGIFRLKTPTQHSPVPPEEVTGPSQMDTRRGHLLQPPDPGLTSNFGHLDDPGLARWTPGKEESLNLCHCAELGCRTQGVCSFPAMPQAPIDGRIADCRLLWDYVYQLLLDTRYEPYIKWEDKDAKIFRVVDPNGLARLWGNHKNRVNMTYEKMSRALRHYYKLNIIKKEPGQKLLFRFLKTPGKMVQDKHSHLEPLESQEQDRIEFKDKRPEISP
Method in brief: as §1

[6] = biological target: T6, ELF5 (Homo sapiens, UniProt Q9UKW6-2 1-255)
T6 sequence: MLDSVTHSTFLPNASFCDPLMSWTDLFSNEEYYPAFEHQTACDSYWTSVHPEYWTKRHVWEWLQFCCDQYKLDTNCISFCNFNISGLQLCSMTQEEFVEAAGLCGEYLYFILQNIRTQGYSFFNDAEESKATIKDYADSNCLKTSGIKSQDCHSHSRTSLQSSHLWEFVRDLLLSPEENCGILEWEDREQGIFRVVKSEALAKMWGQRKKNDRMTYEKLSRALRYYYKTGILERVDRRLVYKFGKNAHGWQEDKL
Method in brief: as §1

[7] = biological target: T7, ETV3 (Homo sapiens, UniProt P41162-2 1-143)
T7 sequence: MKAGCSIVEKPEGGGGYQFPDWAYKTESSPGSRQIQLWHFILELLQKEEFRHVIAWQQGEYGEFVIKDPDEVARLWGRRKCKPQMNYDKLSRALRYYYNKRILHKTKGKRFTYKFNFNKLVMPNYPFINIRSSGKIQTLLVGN
Method in brief: as §1

[8] = biological target: ETV6 (Homo sapiens, UniProt P41212 1-452)
Method in brief: as §1

ETV6, sequence (P41212 whole entry): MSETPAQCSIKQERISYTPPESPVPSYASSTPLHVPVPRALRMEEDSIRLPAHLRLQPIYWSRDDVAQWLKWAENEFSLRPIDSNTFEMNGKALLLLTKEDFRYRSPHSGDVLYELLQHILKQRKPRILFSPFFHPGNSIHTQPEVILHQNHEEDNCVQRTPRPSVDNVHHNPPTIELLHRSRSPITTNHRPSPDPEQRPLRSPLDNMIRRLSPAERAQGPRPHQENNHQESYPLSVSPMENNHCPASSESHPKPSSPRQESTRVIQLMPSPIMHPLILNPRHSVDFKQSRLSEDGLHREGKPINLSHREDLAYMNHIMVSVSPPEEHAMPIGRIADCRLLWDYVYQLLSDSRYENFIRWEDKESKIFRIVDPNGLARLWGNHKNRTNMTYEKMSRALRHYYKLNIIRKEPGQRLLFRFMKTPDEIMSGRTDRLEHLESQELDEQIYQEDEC

Sequence	binding signal [1]	binding signal [2]	binding signal [3]	binding signal [4]	binding signal [5]	binding signal [6]	binding signal [7]	binding signal [8]
CAAATT	1.17 fold enrichment (6-mer frequency, TF over GST control)	1.18 fold enrichment (6-mer frequency, TF over GST control)	1.17 fold enrichment (6-mer frequency, TF over GST control)	1.12 fold enrichment (6-mer frequency, TF over GST control)	1.14 fold enrichment (6-mer frequency, TF over GST control)	1.1 fold enrichment (6-mer frequency, TF over GST control)	1.13 fold enrichment (6-mer frequency, TF over GST control)	1.1 fold enrichment (6-mer frequency, TF over GST control)
ACTGTT	1.19 fold enrichment (6-mer frequency, TF over GST control)	1.09 fold enrichment (6-mer frequency, TF over GST control)	1.13 fold enrichment (6-mer frequency, TF over GST control)	1.04 fold enrichment (6-mer frequency, TF over GST control)	1.01 fold enrichment (6-mer frequency, TF over GST control)	1.22 fold enrichment (6-mer frequency, TF over GST control)	1.2 fold enrichment (6-mer frequency, TF over GST control)	1.2 fold enrichment (6-mer frequency, TF over GST control)
CAATGC	1.08 fold enrichment (6-mer frequency, TF over GST control)	1.15 fold enrichment (6-mer frequency, TF over GST control)	1.15 fold enrichment (6-mer frequency, TF over GST control)	1.2 fold enrichment (6-mer frequency, TF over GST control)	1.24 fold enrichment (6-mer frequency, TF over GST control)	1.13 fold enrichment (6-mer frequency, TF over GST control)	1.2 fold enrichment (6-mer frequency, TF over GST control)	1.24 fold enrichment (6-mer frequency, TF over GST control)
GCCGAC	1.2 fold enrichment (6-mer frequency, TF over GST control)	1.29 fold enrichment (6-mer frequency, TF over GST control)	1.15 fold enrichment (6-mer frequency, TF over GST control)	1.12 fold enrichment (6-mer frequency, TF over GST control)	1.12 fold enrichment (6-mer frequency, TF over GST control)	1.07 fold enrichment (6-mer frequency, TF over GST control)	1.23 fold enrichment (6-mer frequency, TF over GST control)	1.08 fold enrichment (6-mer frequency, TF over GST control)
TGCGTA	1.15 fold enrichment (6-mer frequency, TF over GST control)	1.17 fold enrichment (6-mer frequency, TF over GST control)	1.19 fold enrichment (6-mer frequency, TF over GST control)	1.12 fold enrichment (6-mer frequency, TF over GST control)	1.01 fold enrichment (6-mer frequency, TF over GST control)	1.1 fold enrichment (6-mer frequency, TF over GST control)	–	1.11 fold enrichment (6-mer frequency, TF over GST control)
TCACAT	1.24 fold enrichment (6-mer frequency, TF over GST control)	1.24 fold enrichment (6-mer frequency, TF over GST control)	1.25 fold enrichment (6-mer frequency, TF over GST control)	1.44 fold enrichment (6-mer frequency, TF over GST control)	1.3 fold enrichment (6-mer frequency, TF over GST control)	1.14 fold enrichment (6-mer frequency, TF over GST control)	1.21 fold enrichment (6-mer frequency, TF over GST control)	1.23 fold enrichment (6-mer frequency, TF over GST control)
GAAAAC	1.11 fold enrichment (6-mer frequency, TF over GST control)	1.13 fold enrichment (6-mer frequency, TF over GST control)	1.11 fold enrichment (6-mer frequency, TF over GST control)	1.07 fold enrichment (6-mer frequency, TF over GST control)	1.13 fold enrichment (6-mer frequency, TF over GST control)	1.16 fold enrichment (6-mer frequency, TF over GST control)	–	1.06 fold enrichment (6-mer frequency, TF over GST control)
TGTCTG	1.09 fold enrichment (6-mer frequency, TF over GST control)	1.05 fold enrichment (6-mer frequency, TF over GST control)	1.09 fold enrichment (6-mer frequency, TF over GST control)	1.15 fold enrichment (6-mer frequency, TF over GST control)	1.02 fold enrichment (6-mer frequency, TF over GST control)	1.15 fold enrichment (6-mer frequency, TF over GST control)	–	1.12 fold enrichment (6-mer frequency, TF over GST control)
TCGACG	1.02 fold enrichment (6-mer frequency, TF over GST control)	1 fold enrichment (6-mer frequency, TF over GST control)	1.07 fold enrichment (6-mer frequency, TF over GST control)	1.05 fold enrichment (6-mer frequency, TF over GST control)	1.05 fold enrichment (6-mer frequency, TF over GST control)	1.01 fold enrichment (6-mer frequency, TF over GST control)	–	1.07 fold enrichment (6-mer frequency, TF over GST control)
ATCCCA	1.21 fold enrichment (6-mer frequency, TF over GST control)	1.1 fold enrichment (6-mer frequency, TF over GST control)	1.03 fold enrichment (6-mer frequency, TF over GST control)	1.1 fold enrichment (6-mer frequency, TF over GST control)	1.2 fold enrichment (6-mer frequency, TF over GST control)	1.17 fold enrichment (6-mer frequency, TF over GST control)	–	1.12 fold enrichment (6-mer frequency, TF over GST control)
ACCGCT	1.21 fold enrichment (6-mer frequency, TF over GST control)	1.12 fold enrichment (6-mer frequency, TF over GST control)	1.1 fold enrichment (6-mer frequency, TF over GST control)	1.06 fold enrichment (6-mer frequency, TF over GST control)	1.13 fold enrichment (6-mer frequency, TF over GST control)	1.05 fold enrichment (6-mer frequency, TF over GST control)	1.04 fold enrichment (6-mer frequency, TF over GST control)	1.15 fold enrichment (6-mer frequency, TF over GST control)
AAAGAA	1.27 fold enrichment (6-mer frequency, TF over GST control)	1.19 fold enrichment (6-mer frequency, TF over GST control)	1.26 fold enrichment (6-mer frequency, TF over GST control)	1.18 fold enrichment (6-mer frequency, TF over GST control)	1.36 fold enrichment (6-mer frequency, TF over GST control)	1.23 fold enrichment (6-mer frequency, TF over GST control)	1.2 fold enrichment (6-mer frequency, TF over GST control)	1.3 fold enrichment (6-mer frequency, TF over GST control)
TTACGT	1.11 fold enrichment (6-mer frequency, TF over GST control)	1.18 fold enrichment (6-mer frequency, TF over GST control)	1.21 fold enrichment (6-mer frequency, TF over GST control)	1.13 fold enrichment (6-mer frequency, TF over GST control)	1.14 fold enrichment (6-mer frequency, TF over GST control)	1.12 fold enrichment (6-mer frequency, TF over GST control)	1.15 fold enrichment (6-mer frequency, TF over GST control)	1.09 fold enrichment (6-mer frequency, TF over GST control)
CCCTGT	1.19 fold enrichment (6-mer frequency, TF over GST control)	1.06 fold enrichment (6-mer frequency, TF over GST control)	1.06 fold enrichment (6-mer frequency, TF over GST control)	1.02 fold enrichment (6-mer frequency, TF over GST control)	1.03 fold enrichment (6-mer frequency, TF over GST control)	1.08 fold enrichment (6-mer frequency, TF over GST control)	–	1.06 fold enrichment (6-mer frequency, TF over GST control)
GTAATG	1.12 fold enrichment (6-mer frequency, TF over GST control)	1.11 fold enrichment (6-mer frequency, TF over GST control)	1.07 fold enrichment (6-mer frequency, TF over GST control)	1.15 fold enrichment (6-mer frequency, TF over GST control)	1.05 fold enrichment (6-mer frequency, TF over GST control)	1.1 fold enrichment (6-mer frequency, TF over GST control)	–	1.03 fold enrichment (6-mer frequency, TF over GST control)
